MazEF act: increases E. coli MazEF RNase cleavage of RNA | P0AE70 | FAM/BHQ RNA-DNA oligo cleavage fluorescence, 5 h | activation, % at 20 µM | actives 0.32% (n = 350,000) | AID 504720; in the data active = activation above about 50%
Anthrax LF inh2: anthrax lethal factor protease inhibition; P15917; multiplex microsphere protease cleavage assay, LF; inhibition, % at 10 µM; actives 0.12% (n = 360,000)
BoNT-F LC inh: BoNT F light chain protease inhibition; Multiplex microsphere protease cleavage assay, flow cytometry; inhibition, % at 10 µM; actives 0.22% (n = 360,000); AID 588497; in the data active = inhibition above about 35%, passing the limit was not always enough; inconclusive = no clear call, values can overlap the other calls
Bead autofluor: counter-screen for toxin protease inhibitors: compound fluorescence; compound autofluorescence counterscreen, microsphere flow cytometry; stronger effect = higher value; fluorescence intensity (concentration not given with the values); actives 3.1% (n = 360,000); AID 624483; in the data active = fluorescence intensity above about 16000; inconclusive = no clear call, values can overlap the other calls
BoNT A protease: blocks Botulinum neurotoxin A light chain protease; multiplex microsphere protease substrate cleavage, flow cytometry; inhibition, % at 10 µM; actives 0.17% (n = 360,000)
Large screens that a line does not name were inactive. Compounds with a hit are over-represented: about 3.6% of the library has one in this group of screens. Rule as the data show it, unless noted: active = inhibition above about 30%; inconclusive = no clear call, values can overlap the other calls; inactive = below that.

CCC(C)(C)n1nnnc1C(C(C)C)N(CCN1CCOCC1)Cc1cc2cccc(C)c2[nH]c1=O (stereo not given)	Bead autofluor 21802
CCOc1ccc(S(=O)(=O)Nc2ccccc2SC)cc1	Bead autofluor 24042
CC(C)C(=O)Nc1nc(-c2ccccc2)ns1	Bead autofluor 22460, BoNT A protease inconclusive
CCOC(=O)N1CCN(C(=O)c2ccc(NS(C)(=O)=O)cc2)CC1	Bead autofluor 16339
Cc1ccc(CN2C(=O)c3ccccc3C2c2nnnn2C(C)C)cc1 (stereo not given)	none (no result: MazEF act)
CCOc1ccc(-c2nnc(SCC(=O)Nc3ccc4c(c3)c3ccccc3n4CC)n2N)cc1	Bead autofluor 16867
CCOC(=O)[C@H]1[C@H]2COc3ccc(Cl)cc3[C@@H]2N2C(=O)CN(C)C(=O)[C@@]12C	none
O=C1N(c2ccc(Cl)c(Cl)c2)CN(Cc2ccccc2)CN1n1cnnc1	Bead autofluor 17448
CN=C1SC(CC(=O)Nc2cc(Cl)ccc2Cl)C(=O)N1C (stereo not given)	Bead autofluor 21833
C/C(CC(=O)Nc1ccccn1)=N\NC(=O)Cc1cccc2ccccc12	Bead autofluor 23733, BoNT A protease inconclusive
O=C1/C(=N\S(=O)(=O)c2cccs2)C([n+]2cccc(Cc3ccccc3)c2)=C([O-])c2ccccc21	MazEF act 271 (no result: Anthrax LF inh2, BoNT-F LC inh, Bead autofluor, BoNT A protease)
CC(C)N(C(=O)Cn1c(SCC(=O)NCc2ccc3c(c2)OCO3)nc2ccccc21)C(C)C	none
CC(C)N(Cc1cc2ccccc2[nH]c1=O)C(=O)c1cccnc1	none
CC(C)C(=O)Nc1ccc2c(c1)nc(CCN1CCN(C)CC1)n2C	Bead autofluor 24142
Cc1ccc(NC(=O)c2ccc(-c3nn(C)c(=O)c4ccccc34)cc2)cc1	none
COC(=O)c1ccccc1NC(=O)NCc1ccccc1	none
CCCC(=O)Nc1cc(-c2nn(C)c(=O)c3ccccc23)ccc1N1CCCCC1	Bead autofluor 16901
COc1cc(C(=O)Nc2ccc(S(=O)(=O)Nc3ncccn3)cc2)c([N+](=O)[O-])cc1OC	none
NS(=O)(=O)c1ccc(CNC(=O)NC23CC4CC(CC(C4)C2)C3)cc1	Bead autofluor 17603, BoNT A protease inconclusive
Nn1c(COc2ccccc2)nnc1SC(F)F	Bead autofluor 23749
CCc1nc(N)c(C#N)c(-c2ccco2)c1C	none
Cc1nc(Oc2ccc(Cl)cc2)c2oc3ccccc3c2n1	Bead autofluor 20568, BoNT A protease inconclusive
CCCCSc1nnc2c(n1)[nH]c1ccccc12	Bead autofluor 21409
COc1cc(C(=O)Nc2ccc(N3CCCS3(=O)=O)cc2)c([N+](=O)[O-])cc1OC	Bead autofluor 18232
CCOc1ccc(NC(=O)CCSc2nnc(C)s2)cc1	none
C=CCn1cc(C(=O)NCCOC)c(=O)c2cc(S(=O)(=O)N(CC)CC)ccc21	Bead autofluor 16280
CC(C)C(=NO)c1ccccc1	none
CC(=O)OCC(=O)c1c[nH]c2ccccc12	none
COc1ccc(CCC(=O)NCC(=O)OCc2ccccc2)cc1	none
COc1ccc(CNc2cc(C)ccc2C)c(OC)c1OC	Bead autofluor 19482
CN(C)/C=N/c1c(C(=O)NCc2ccccc2)nnn1Cc1ccccc1	Bead autofluor 18876
O=C(Nc1ccnc(-c2cccnc2)n1)c1cccc(Cl)c1Cl	Bead autofluor 22659
CN1CCN(c2c(F)cc3c(=O)c(C(=O)O)cn4c3c2OCN4C)CC1	none
C=CCn1c(SCC(=O)c2cc(C)n(Cc3cccs3)c2C)nnc1-c1ccncc1	none
COc1ccc(C(=O)CC2OC(=O)c3ccccc32)cc1OC (stereo not given)	Bead autofluor 21822, BoNT A protease inconclusive
CC(C)Sc1nc2ccccc2n1CC(=O)NCc1ccc2c(c1)OCO2	Bead autofluor 22521, BoNT A protease inconclusive
Cc1ccc(C(C)NC(=O)c2cccs2)cc1C (stereo not given)	BoNT-F LC inh inconclusive
O=C(NCc1ccc(F)cc1)c1cccc2c1C(=O)c1ccc(N3CCC(Cc4ccccc4)CC3)cc1S2(=O)=O	Anthrax LF inh2 33
Cc1ccc(S(=O)(=O)N(CCCc2c(C)nc[nH]c2=O)c2ccccc2)cc1	none
CC(=O)Nc1c(S(=O)(=O)c2ccccc2)c2nc3ccccc3nc2n1Cc1ccccc1	none
CC(=O)Nc1nnc(/C=C/c2cccc([N+](=O)[O-])c2)s1	BoNT-F LC inh 63.1
CCOC(=O)CC(=O)Nc1ccc(C(=O)OCC)cc1	BoNT-F LC inh inconclusive
CCc1ccccc1NC(=O)CN1CCC(NC(=O)COC)CC1	Bead autofluor 23013, BoNT A protease inconclusive
CN(CC1CCOCC1)C(=O)CC1C(=O)NCCN1Cc1cccc(F)c1 (stereo not given)	none
COc1ccc(-n2c(NCCN(C)C)nc3sc4c(c3c2=O)CCCCC4)cc1	Bead autofluor 22405
Cc1ccsc1C(=O)N1CCCC(C)(C(=O)NS(=O)(=O)C2CC2)C1 (stereo not given)	none (no result: MazEF act)
CCCN(CCC)C(=O)C1CCN(c2cc(C)nc3c(-c4ccc(OC)c(OC)c4)c(C)nn23)CC1	none
CC1C/C(=C/c2cccn2C)C(=O)/C(=C/c2cccn2C)C1 (stereo not given)	MazEF act active
Cc1ccc(C)c(S(=O)(=O)Nc2ccc(C(=O)NCCCN3CCOCC3)cc2)c1	none
CC1CC(C)CN(C(=O)C(C)N2CCN(S(=O)(=O)c3ccc(Br)s3)CC2)C1 (stereo not given)	none
COC(=O)c1c(NC(=O)CSc2n[nH]c(N)n2)sc(C)c1C	none
CCOC(=O)c1ccc(N(C(=O)CNC(=O)c2ccco2)C(C(=O)NCC2CCCO2)c2ccc(OC)c(OC)c2)cc1 (stereo not given)	none
O=C(COC(=O)[C@H](Cc1c[nH]c2ccccc12)NC(=O)c1ccc(Cl)cc1)Nc1ccc2c(c1)OCO2	Bead autofluor 21349
CCC(c1nc2ccccc2c(=O)n1CCCn1ccnc1)N1C(=O)c2ccccc2C1=O (stereo not given)	none
COc1ccc(CC(NC(C)=O)C(=O)N2CCN(C(=O)Nc3ccc(Cl)cc3)CC2)cc1OC (stereo not given)	Bead autofluor 22516
CCOC(=O)c1ccc(NC(=O)Nc2ccc(S(N)(=O)=O)cc2)cc1	Bead autofluor 24361
Cc1ccc(-c2[nH]nc3c2C(c2cccnc2)C(C#N)=C(N)O3)cc1 (stereo not given)	Bead autofluor 23057, BoNT A protease inconclusive
COc1ccc(NS(=O)(=O)c2cccc(C(=O)NCC(c3ccc(OC)cc3)N3CCCCC3)c2)cc1 (stereo not given)	none
CCNc1nc(NCC)nc(Nn2cnnc2)n1	Bead autofluor 20282
COc1ccc(N(CC(=O)NCC2CCCO2)S(=O)(=O)c2ccc(C)cc2)cc1OC (stereo not given)	Bead autofluor 16225
O=C(NCC1CCCO1)c1[nH]c(C(F)(F)F)nc1-c1ccccc1 (stereo not given)	none (no result: MazEF act)
Cc1nc(N2CCN(Cc3ccc(Cl)cc3)CC2)c2oc3ccccc3c2n1	none
CN(CC(=O)Nc1ccc(F)cc1)C(=O)COC(=O)CNC(=O)c1sc2ccccc2c1Cl	MazEF act 70, BoNT-F LC inh inconclusive, Bead autofluor inconclusive
CC(NC(=O)/C(C#N)=C1\N=C(NC(=O)c2cccs2)c2ccccc21)c1ccccc1 (stereo not given)	BoNT A protease 30
COC(=O)C(O)(c1ccc(NC(=O)Oc2ccccc2)cc1)C(F)(F)F (stereo not given)	none
CCCNC(=S)N1CCC(NC(=O)Nc2ccc(C)cc2)CC1	none
CC1CCCN(c2nc3nonc3nc2N2CCCC(C)C2)C1 (stereo not given)	none
CCn1c(SCC(=O)N2CCN(c3ccc(F)cc3)CC2)nnc1-c1ccncc1	Bead autofluor 20103
